Screens from PubChem.
A selection: hits, their analogues and other compounds. The true share with any hit is near 3.1%.
CF NFkB block: inhibitors of cystic fibrosis induced NF-kB. hit rate 0.86% among 360,000. KKLEB NF-kB-GFP reporter, PAF-induced, GFP fluorescence overnight. inhibition, % at 5 µM. AID 588850;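 active = at least 50% inhibition at 5 µM, scaled per plate between neutral and stimulator controls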;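 note: PAF is a Pseudomonas aeruginosa culture filtrate used as stimulus; plate controls were PAF-stimulated DMSO wells for no effect and unstimulated DMSO wells for full effect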
C8 TRAIL sens: caspase-8 TRAIL sensitization; NB7+C8 cells + TRAIL, ATPlite viability luminescence; inhibition (viability loss, TRAIL sensitization), % at 10 µM; hit rate 1% among 360,000; AID 624354;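 active = compounds causing at least 50% loss of cell viability in the single-dose screen, relative to plate controls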
PPC-1+TRAIL kill: kills PPC-1 cancer cells in the presence of TRAIL. PPC-1 cells + TRAIL, ATPLite viability luminescence. cell killing (% activity), % at 4 µM or 5 µM. hit rate 0.41% among 220,000;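 active = cell killing above 50% in the first pass at 4 µM, then a duplicate retest at 5 µM averaging 50% or more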;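 note: plate controls were cells with TRAIL plus DMSO for no effect and medium-only wells lacking cells for full effect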
Peg3 prom inh: Peg3 promoter activity inhibition. HeLa PEG-Prom luciferase reporter, luminescence, overnight. inhibition, % at 20 µM. hit rate 1.7% among 360,000. AID 588405;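 active = inhibition of at least 50% at 20 µM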
KKLEB tox: CF airway cell cytotoxicity counter-screen. KKLEB CF airway cells viability, ATPlite luminescence, overnight; stronger effect = lower value; cells stimulated with P. aeruginosa culture filtrate. activity change (cytotoxicity), % at 5 µM. hit rate 0.36% among 360,000. AID 602141;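 active = corrected activity change at or below -50% at 5 µM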
HIF-2a inh: inhibitors of HIF-2a. 786-0 RCC cells HIF-2a reporter, luciferase luminescence, overnight. inhibition, % at 18.8 µM. hit rate 0.72% among 360,000. AID 624352;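 active = inhibition of the luminescence signal of 40% or more relative to plate controls, in a single-dose primary screen at 18.75 µM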
Numbers without * were called inactive; · = not tested or not shown.

SMILES	CF NFkB block	C8 TRAIL sens	PPC-1+TRAIL kill	Peg3 prom inh	KKLEB tox	HIF-2a inh
COc1cccc(CN2CC(C(=O)NCCc3ccccc3C(F)(F)F)CCC2=O)c1 (stereo not drawn)	2	-23	·	-18	0	-26
COCCN(C(=O)COC(=O)c1c(NC(C)=O)sc(C)c1C)c1c(N)n(Cc2ccccc2)c(=O)[nH]c1=O	-19	51*	·	6	0	7
CCOc1cccc(-c2c(C(=O)N/N=C/c3cccs3)nnn2-c2nonc2N)c1	23	-26	·	15	-6	4
CC1(C)Cc2c(cnn2-c2ccccc2)C(NC(=O)CCCn2cncn2)C1 (stereo not drawn)	13	6	·	-54	-6	-65
S=C(Nc1cccc(Cl)c1)N(CCCN1CCCC1)Cc1cccn1Cc1ccc(Cl)cc1	38	36	-11	100*	-34	8
Cc1ccc(C(=O)N/C(=C\c2ccc(-c3ccccc3[N+](=O)[O-])o2)C(=O)NCCCN2CCOCC2)cc1	38	56*	·	5	-6	-7
Cc1cc(C)c2nc(N3CCC(C(=O)NCCCN4CC(C)CC(C)C4)CC3)sc2c1 (stereo not drawn)	17	5	16	104*	-9	-57
COC(=O)c1cc(=O)n(CCc2ccc(OC)cc2)c(=Nc2ccc(F)c(Cl)c2)s1	0	38	3	82*	0	15
CC(=O)Nc1ccc(NC(=S)NC(=O)c2cc3ccccc3o2)cc1	12	-13	7	-51	-1	-123
Cc1ccc2nc(Cl)c3nnnn3c2c1	71*	62*	18	111*	-20	-5
C[C@@H]1CN([C@@H](C)CO)C(=O)c2cc(NS(C)(=O)=O)ccc2O[C@@H]1CN(C)Cc1ccc(C(F)(F)F)cc1	2	13	·	2	3	1
CCN1CCc2c(sc(NC(=O)c3cc4ccccc4cc3OC)c2C(N)=O)C1	-16	27	·	110*	-17	26
CSc1ccc(C2C(C(=O)c3ccco3)=C(O)C(=O)N2c2nnc(SC)s2)cc1 (stereo not drawn)	0	12	·	-284	-2	-200
COC(=O)c1ccc(C(=O)N2CCCC(C)(C(=O)NS(=O)(=O)C3CC3)C2)cc1 (stereo not drawn)	-5	3	·	11	-7	13
COc1ccc(OC)c(S(=O)(=O)N2c3ccccc3CC2C)c1 (stereo not drawn)	-16	-2	-5	56*	2	11
Cc1ccc(-c2cc(C(=O)N/N=C/c3cccnc3)c3ccccc3n2)cc1C	-15	61*	·	-182	-22	-209
Cc1cccc(Cn2nnc3c2C(=O)c2ccccc2C3=O)c1	62*	51*	33	40	-5	-26
COc1ccc(-c2nn(-c3ccccc3)cc2C(=O)NC2CCCCC2C)cc1 (stereo not drawn)	11	2	·	23	-8	6
CCC(C)C1Nc2ccc(C(=O)NCCc3ccc(OC)c(OC)c3)cc2NC1=O (stereo not drawn)	11	4	·	22	-10	21
Cc1cc(C)n2nc(SCC(=O)NC3CCCCC3)nc2n1	0	-3	·	-56	-1	10
O=C1Nc2cc(C(=O)NCCN3CCCCCC3)ccc2S/C1=C/c1ccccc1F	4	52*	·	99*	-9	-11
O=C(OCC(=O)N1CCOCC1)c1cc(F)c(F)cc1Cl	-4	-10	·	11	-4	1
c1ccc(CNc2nc(NCC3CC3)nc3cc(-c4ccccc4)sc23)cc1	-11	55*	·	83*	-3	-78
CC(C)(C)c1nn(-c2ccccc2)c2[nH]c(=O)c(CNc3ccc4c(c3)OCCO4)cc12	57*	-4	-5	-19	16	-28
O=C(O)c1ccc(N2C(=O)CC(SC(=Nc3ccccc3)Nc3ccccc3)C2=O)cc1 (stereo not drawn)	-29	-2	27	5	7	5
SMILES	CF NFkB block	C8 TRAIL sens	PPC-1+TRAIL kill	Peg3 prom inh	KKLEB tox	HIF-2a inh
COc1cccc(/C=N/Nc2ncnc3scc(-c4ccccc4)c23)c1O	2	39	45	60*	-6	11
Cc1cc(N(C)N)nc(NC(=O)NS(=O)(=O)c2ccccc2Cl)n1	-12	1	·	3	3	12
O=C(/C=C/c1cccs1)NC(=S)NNC(=O)c1ccccc1O	14	27	-3	25	16	11
Cn1nc(C(C)(C)C)cc1C(=O)N1CCCC(c2cc(C(=O)NCc3ccccc3)no2)C1 (stereo not drawn)	3	-3	·	13	-12	14
O=C(Nc1cccc(-c2ccc(N3CCOCC3)nn2)c1)c1ccc(F)cc1F	-12	51*	·	-283	5	-225
O=C(N/N=C\c1ccc(-c2ccc([N+](=O)[O-])cc2)o1)c1ccc2c(c1)OCO2	4	-21	22	23	-39	9
CC(=O)N1CCC(C(=O)Nc2cc(S(=O)(=O)N3CCCCC3)ccc2C)CC1	-14	-6	·	-5	-1	10
Cc1nnc(NC(=O)c2nn(CC(C)C)c(=O)c3ccccc23)s1	-7	-13	4	19	2	11
CCN(CC)CCN1C(=O)c2cccc3cc(N)cc(c23)C1=O	-72	5	4	51*	-8	25
CC(C)C(=O)Nc1ccc2nn(-c3ccccc3)nc2c1	-8	54*	45	-241	-12	-224
O=C(N/N=C/c1cc(Br)ccc1O)C(=O)Nc1ccccc1OC(F)(F)C(F)F	3	9	37	57*	-12	3
COc1cc(C(=O)NCC(c2ccco2)N2CCCC2)ccc1OCc1ccc(Cl)cc1Cl (stereo not drawn)	37	19	·	56*	-19	-2
CCOc1ccc(C(=O)Nc2cccc(-c3ccc(N4CCOCC4)nn3)c2)cc1OCC	13	44	·	-185	-8	-172
Nc1ncnc2c1ncn2[C@@H]1O[C@H](C(=O)Nc2ccc(C(=O)N3CCCCC3)cc2)[C@@H](O)[C@H]1O	5	-5	·	2	-8	0
Cc1cc(C)nc(Nc2nc3ccccc3s2)n1	-20	6	4	-187	-4	-212
CCOC(=S)SCC(=O)Nc1nc(-c2ccc(Br)cc2)cs1	66*	-12	15	-5	-40	-260
Cc1ccc(OCC(=O)NC(=S)Nc2ccccn2)c(Br)c1	-23	84*	·	17	-17	22
CC(C)[C@H]1COCCS(=O)(=O)N1Cc1cccc(Cl)c1	7	-7	·	6	4	25
C=Cc1ccc(Cn2c(C)c(C(=O)NCCC#N)sc2=O)cc1	-6	12	·	8	-2	9
COc1ccc(N2CCN(CCC(=O)c3ccc4ccccc4c3)CC2)cc1	15	-9	·	104*	-8	-4
BrC(=C\c1ccccc1)/C=N/Nc1ccc2nncn2n1	-5	-1	-3	-44	3	-96
O=C(CN1CCCc2ccccc21)N/N=C/c1ccccc1	-4	-2	-4	-156	-4	-202
